# Screen size: about 190,000 compounds; about 1,900 (1%) were called active.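 The calls were made as follows: active = percentage of spot-positive cells more than 3 SD above its plate mean, without a fluorescence outlier flag or 80% toxicity; inconclusive = no clear call, values can overlap the other calls; inactive = the rest.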 For the sample, actives were picked, then their nearest neighbours and some compounds at random.
# Assay: GFP-LC3 puncta formation changes – imaging, high-content, MEF GFP-LC3, primary screen (AID 463193);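 as to % cells with GFP-LC3 spots: spot-positive cell cutoff set from DMSO-treated cells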;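 as to toxicity: cell loss after 18 h compound exposure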
# Conditions: autophagy, at 10 µM; % cells with GFP-LC3 spots: stronger effect = higher value; toxicity: measured here: cell loss, nuclei count
Compound,% cells with GFP-LC3 spots,toxicity [%]
CC(=O)c1ccc(N=C2SCCCN2C(=O)C2CCCCC2)cc1,1.47% (inactive),-1.61
COc1cccc(Cn2cnc3c([N+](=O)[O-])c(C)c(C)cc32)c1,6.93% (active),-2.05
COc1ccc(OC)c(NC(=O)CN2CCN(C(=O)c3ccco3)CC2)c1,0.967% (inactive),2.86
CN(C)Cc1ccccc1C1(O)c2ccccc2CSc2ccccc21 (centres undefined),12% (active),-6.62
COc1ccc(N2CCN(c3ccc([N+](=O)[O-])nc3)CC2)cc1,7.77% (inactive),4.08
COc1cccc2sc(NNC(=O)c3nc4ccccc4s3)nc12,8.59% (inactive),0.117
CCOC(=O)c1c(NC(=O)C(C)Sc2c[nH]c3ccccc23)sc2c1CCC2 (centres undefined),5.48% (inactive),2.6
COc1cccc(C(=O)N2CCCC(CCC(=O)NCc3ccc(F)c(F)c3)C2)c1 (centres undefined),3.38% (inactive),5.82
CCOC(=O)/C(C#N)=C/c1cn(CCC(=O)O)nc1-c1ccc(Br)cc1,0.855% (inactive),-6.28
CCCC(=O)n1nc(-c2ccccc2)nc1N,10.8% (inactive),-5.17
CN1CCN(CC(=O)Nc2sc3c(c2C#N)CCC(C(C)(C)C)C3)CC1 (centres undefined),41.9% (active),29.1
COc1ccc(CC(=O)N2N=C(C)CC2(O)C(F)(F)F)cc1 (centres undefined),1.78% (inactive),0.121
CCC(=O)c1ccc(OCC(O)CN2CC(C)OC(C)C2)cc1 (centres undefined),5.51% (inactive),-8.47
Cc1cnc(C(=O)OCC(=O)NCCCc2ccccc2)cn1,19.9% (inactive),14.4
COc1cc(OC)c(C(=O)Nc2ccccc2-c2ccccc2)cc1OC,7.38% (inactive),-2.46
CC1(C)CCCC2=C1CC1C(=O)N(c3ccccc3)C(=O)C1C2 (centres undefined),3.25% (inactive),1.28
c1cc(-n2cnnn2)ccc1NC1=NCCC1,12.1% (active),-6.55
CN(c1ccccc1)S(=O)(=O)c1ccc(Cl)c(C(=O)OCC(=O)N2CCOCC2)c1,0.158% (inactive),2.3
Cc1cccc(COc2ccccc2/C=N/Nc2ccc([N+](=O)[O-])cc2)c1,1.93% (inactive),8.3
COc1ccc(CC(=O)NCc2nnc(SCC(=O)Nc3ncc(C)s3)n2C)cc1,3.99% (inactive),-3.03
CCOc1ccccc1C(=O)NCc1ccco1,3.98% (inactive),-2.98
COC(=O)c1ccc(C(=O)OC)c(NC(=S)N2CCN(c3cc(Cl)ccc3C)CC2)c1,12.5% (inactive),21.9
CCc1nnc(NS(=O)(=O)c2ccc(NS(=O)(=O)c3ccccc3)cc2)s1,1.63% (inactive),20.8
CC(C)C(=O)Nc1c(O)c2ccccc2[nH]c1=O,0.457% (inactive),5.73
CCOC(=O)N1CCN(C(=O)CSc2nc(C)nc3c2c(=O)n(C)c(=O)n3C)CC1,12.3% (inactive),3.6
COc1cccc(CN(C)CC(=O)Nc2sc3c(c2C#N)CCC3)c1,6.72% (inactive),-31.4

Compound,% cells with GFP-LC3 spots,toxicity [%]
CCc1cc(Br)ccc1NC(=O)C1CCCO1 (centres undefined),2.25% (inactive),-4.23
CCn1nc(C)c(/C=N/NC(=O)Cc2ccc(Cl)cc2)c1C,4.23% (inactive),8.44
O=C(c1ccc(-n2cnnn2)cc1)N1CCN(C(c2ccccc2)c2ccccc2)CC1,1.42% (inactive),13.6
CC(=O)NC1=NN(C(C)=O)C(C)(c2ccc(Cl)s2)S1 (centres undefined),21.9% (active),54.1
C=CCNC(=O)CCCC(=O)NCC=C,17.9% (active),1.29
CCCN(CCC)C(=S)Nc1cc(C(=O)OC)ccc1C(=O)OC,12.3% (inactive),-2.2
CCN(CC)S(=O)(=O)c1cc([N+](=O)[O-])ccc1N=Nc1c(O)n(C)c2ccccc12,39.2% (active),2.86
Cc1ccc(NC2=C(Cl)C(=O)OC2OC(=O)c2ccccc2C)cc1 (centres undefined),9.77% (inactive),12.9
COc1ccc(NC(=S)NCC2CCN(c3ccc(OC)cc3)C2)cc1 (centres undefined),6.08% (inactive),8.9
COc1ccc(NC(=O)N2CCC(Cc3ccccc3)CC2)cc1,5.76% (inactive),-6.26
COc1cccc(C(=O)Nc2ccc(N3CCCC3)cc2)c1,41.2% (active),21.3
COC(=O)c1ccc(C(=O)Nc2cc(Cl)ccc2Cl)cc1NC(=O)c1ccccc1C,29.3% (active),-19.2
Cc1ccc(NC(=O)c2oc(=O)c3ccccc3c2-c2ccccc2)c(C)c1,6.34% (inactive),-1.17
Fc1cc(Br)ccc1NC(=S)Nc1cccnc1,4.97% (inactive),-1.9
COCCCNCCOCCOc1ccc(Cl)cc1Br,5.65% (inactive),4.08
COc1ccc(N=Cc2c(O)[nH]c3ccccc23)cc1OC,20.4% (inactive),0.85
CCN1CCN(CCNC(=O)c2ccc(/C=C3/Sc4ccccc4N(Cc4cccc(C)c4)C3=O)cc2)CC1,34.4% (inactive),30.3
CCCOC(=O)c1[nH]c2c(c1C)C(=O)CC(c1cccs1)C2 (centres undefined),19% (active),63
CC(=O)c1sc(NC(=O)CCCOc2ccccc2C)nc1C,7.71% (inactive),7.95
CC(=O)NC1=NN(C(C)=O)C(C)(c2ccc(C)cc2)S1 (centres undefined),4% (inactive),-6.62
COCCNC(=O)Cn1cc2c(n1)CCCCC2,4.61% (inactive),-6.66
O=c1cc(-c2ccccc2)[nH]c2cc(F)ccc12,3.89% (inactive),-7.91
CCC(C)(C)NC(=O)/C=C/c1cc(OC)c(OC)c(S(=O)(=O)N2CCc3ccccc32)c1,11.3% (inactive),20
O=C(CS(=O)(=O)c1ccccc1)Nc1ccc(S(=O)(=O)Nc2ccccn2)cc1,0.85% (inactive),0.1
Cc1c(CN2CCC(CO)(CCOc3ccccc3)CC2)[nH]c2ccc(Cl)cc12,14.1% (inactive),-12.9
CCC(C)(C)NC(=O)C(c1ccccn1)N(C(=O)c1csnn1)c1ccccc1 (centres undefined),3.17% (inactive),14.8

# Source: PubChem BioAssay AID463193 (University of Pittsburgh Molecular Library Screening Center, 2010)
